Cycloheximide cs – counter-screen hit for Shiga toxin inhibitors, cycloheximide. cell reporter, cycloheximide protein synthesis inhibition counterscreen. max response, %. 12% of 300,000 active. AID 2314; in the data active = max response mostly above about 13%, no sharp cut-off; inactive = mostly below about 14%; also: read at 38.3 µM for the half of the compounds with a filed dose
Pf growth 48h – P. falciparum growth inhibition at 48 hours (one generation). P. falciparum luciferase growth in erythrocytes, 48 h. Potency, µM (doses to about 28.7 µM), actives largely listed as inhibitors. 5.9% of 310,000 active. AID 504832
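Parasite viability was followed by luminescence of a genomically integrated firefly luciferase. Cultures held 0.1% parasitemia at 2% hematocrit (final), incubated under 5% CO2 at 37 C.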
Shiga toxin inh – Shiga toxin inhibition | inhibition, % at 38.7 µM | 9.2% of 290,000 active | Vero cells, Shiga toxin protein synthesis inhibition reporter | AID 2315; in the data active = inhibition mostly above about 28%, no sharp cut-off; inactive = mostly below about 43%
Pf growth 96h – P. falciparum growth inhibition at 96 hour, primary screen for plastid delayed-death inhibitors | 6.9% of 320,000 active | Potency, µM (series often up to 28.7 µM), hits mostly inhibitors | P. falciparum luciferase reporter growth, 96 h | AID 504834
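Erythrocytes infected with luciferase-expressing P. falciparum were dispensed at 2% hematocrit and 0.05% parasitemia (final), then incubated with compounds 96 hours at 37 C in 5% CO2. Luminescence after detection reagent addition reported growth.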
HCV inh – HCV inhibition | Potency, µM (doses to about 41.8 µM), hits mostly inhibitors | 3.4% of 340,000 active | Huh7.5.1 HCVcc-Cre infection, luciferase reporter, 44 h
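Seed cells (1,000/well) for 4 h; treat with compound and infect with HCVcc-Cre, moi about 0.5. Incubate 44 h, then detect luciferase activity.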
HCMV inh – inhibitors of human cytomegalovirus; 4.5% of 410,000 active; HFF cells, HCMV-luciferase reporter, 72 h; stronger effect = lower value; activity change, negative = inhibition, % at 57.5 µM; AID 1259415; in the data active = activity change below about -60%; inconclusive = no clear call, values can overlap the other calls; inactive = above about -39%
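Luciferase read-out from HCMV-luciferase-infected HFFs (MOI 1 PFU/cell) 72 h post infection at 37C; compounds added after 16 h cell attachment; activity normalized between buffer-only basal and Salinomycin (10uM) inhibitor controls.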
Large screens that a line does not name were inactive. Most compounds without a hit are left out; they make up all but 21% or so of the library. Unless noted, calls follow the shape of the dose curve; as a rule, active = well fitted inhibition curve with a large enough effect; inconclusive = small, poorly fitted or top-dose-only effect, or another doubt; inactive = no such curve, though single readings can be large or run the other way.

CC(C)n1cnc2c(N(C)c3ccccc3)nc(N(CCN(C)C)Cc3ccccc3)nc21	Pf growth 48h 4.65µM, Pf growth 96h 0.928µM, HCV inh inconclusive
C#CCOCCOCCOCCNc1nc(N2CCN(C(=O)CCCCCCCCCCNC(=O)Cn3cc(CCCCCN)nn3)CC2)nc(N2CCN(C(=O)CCCCCCCCCCNC(=O)Cn3cc(C[C@@H](C)O)nn3)CC2)n1	Pf growth 48h 0.329µM, Pf growth 96h 0.294µM, HCV inh inconclusive (no result: Cycloheximide cs, Shiga toxin inh, HCMV inh)
Cc1oc(C(C)(C)C)cc1C(=O)Nc1ccc2c(c1)OCO2	Cycloheximide cs 32, Shiga toxin inh 79
Oc1ccc(-c2nc3ccccc3s2)cc1	Cycloheximide cs 32
CCC(=O)N1c2ccc(S(=O)(=O)CCC(=O)NCc3ccc(OC)cc3)cc2CC1C (stereo not drawn)	none (no result: Cycloheximide cs, Pf growth 48h, Shiga toxin inh, Pf growth 96h, HCV inh)
Cc1[nH]c2ccccc2c1/C=C/c1cc[n+](C)cc1	Pf growth 48h 0.41µM, Pf growth 96h 0.15µM, HCV inh inconclusive, HCMV inh -69
Cc1ccc(-c2nn(-c3ccccc3)cc2C(=O)O)o1	none (no result: HCV inh, HCMV inh)
Cc1ccc(C2CC(c3ccco3)=NN2S(C)(=O)=O)cc1 (stereo not drawn)	Cycloheximide cs 28, Shiga toxin inh 40
COc1cccc(-c2sc3ccccc3c2-c2ccc(OCCN3CCCC3)cc2)c1	HCV inh inconclusive (no result: Cycloheximide cs, Pf growth 48h, Shiga toxin inh, Pf growth 96h)
O/N=C(\Cn1ccnc1)c1ccccc1	none (no result: Cycloheximide cs, Pf growth 48h, Shiga toxin inh, Pf growth 96h)
Cc1ccc2c(=O)c(C(=O)c3cccc(Cl)c3)cn(CC(=O)NC3CCCCC3)c2n1	none (no result: Cycloheximide cs, Pf growth 48h, Shiga toxin inh, Pf growth 96h, HCV inh)
Cc1cc(C)cc(NC(=S)Nc2cccc3ccccc23)c1	HCV inh inconclusive, HCMV inh inconclusive
Cc1ccc(NC(=O)CSc2ccc(-c3ccc4c(c3)OCO4)nn2)cc1F	Pf growth 96h inconclusive
Cn1c(CSCc2ccc(F)cc2)n[nH]c1=S	Pf growth 96h 13µM
O=C(CSc1ncn[nH]1)NNC(=O)c1ccccc1	HCMV inh inconclusive (no result: Cycloheximide cs, Shiga toxin inh)
CC(=O)N1CCc2c(sc(NC(=O)C3COc4ccccc4O3)c2C(N)=O)C1 (stereo not drawn)	Cycloheximide cs 31, Pf growth 96h 12µM, HCV inh inconclusive
COc1ccc(CNC(=O)c2ccc3c(c2)N(C)CCS3)cc1	Cycloheximide cs active, Pf growth 96h inconclusive
O=C(Nc1nnc(C2CC2)s1)c1cccs1	Cycloheximide cs 51, Shiga toxin inh 100, Pf growth 96h inconclusive
O=C(OCCN1CCOCC1)c1ccccc1	none
CCc1noc(C)c1C(=O)OCC(=O)c1ccc(NC(C)=O)cc1F	none (no result: Cycloheximide cs, Pf growth 48h, Shiga toxin inh, Pf growth 96h)
CCOC(=O)c1ccc(NC(=O)N2CCCCCC2)cc1	Cycloheximide cs 76, Shiga toxin inh 123
O=C(NCc1ccccc1)C(=O)NCC(c1ccco1)N1CCOCC1 (stereo not drawn)	none (no result: HCMV inh)
COc1cc(NC(=O)C/C(C)=N/NC(=O)c2ccccn2)c(OC)cc1Cl	Cycloheximide cs 44, Shiga toxin inh 72
CN1C(=O)C(O)(CC(=O)/C=C/c2ccco2)c2cc(Br)ccc21 (stereo not drawn)	Pf growth 48h inconclusive, Pf growth 96h inconclusive, HCV inh 11µM
CC(=O)Nc1ccc(SCC(Cc2ccccc2)N2CCN(CCc3ccccc3)CCC2=O)cc1 (stereo not drawn)	none (no result: Pf growth 48h, Pf growth 96h, HCV inh, HCMV inh)
CCC(Oc1ccccc1)C(=O)Nc1ccccn1 (stereo not drawn)	Cycloheximide cs 26.5
Cc1nn(-c2ccccc2)nc1C(=O)Nc1ccc2c(c1)OCCO2	HCV inh inconclusive
COC(=O)c1ccccc1NC(=O)CN1CCN(C(=O)c2ccco2)CC1	Pf growth 48h inconclusive (no result: Pf growth 96h)
CC(=O)c1ccc(NC(=O)C2C3C=CC(C3=C(c3ccccc3)c3ccccc3)C2C(=O)O)cc1 (stereo not drawn)	Pf growth 48h inconclusive, Pf growth 96h inconclusive
CC1CC(C)CN(S(=O)(=O)N2CCC(C(=O)NCCC3=CCCCC3)CC2)C1 (stereo not drawn)	Pf growth 96h inconclusive
CC(=O)Nc1ccc(NC(=O)C2CCCN(c3ncccn3)C2)cc1 (stereo not drawn)	none
Cc1ccccc1C(=O)O/N=C(\N)c1ccccc1	Cycloheximide cs 20.7, HCV inh inconclusive
CSCCCNC(=S)N1CCN(S(=O)(=O)c2cccc(C(F)(F)F)c2)CC1	Pf growth 48h 10µM
O=c1cc(-c2ccc(O)cc2)oc2ccc(O)cc12	Cycloheximide cs 55, Shiga toxin inh 54, HCV inh 32µM
Cc1ccc2c(c1)/C(=C/c1ccc(F)cc1)C(=O)N2	Pf growth 48h inconclusive, HCV inh 11µM
Cc1ccc(OCC(=O)N2CCCCC2)c(Br)c1	Cycloheximide cs 38, Shiga toxin inh 63

High-throughput results from PubChem BioAssay.
